# PubChem BioAssay (EPA / NIEHS)
# Results filed as inconclusive are left out. Calls of active or inactive are those of the source. Rule for the calls, unless noted: active = hit-call score of the fitted dose curve at least 0.9, where 1 is the maximum; inactive = score below 0.9.
# Experiments:
# [1] = read-out: succinate dehydrogenase complex iron sulfur subunit B (SDHB), SDHB (gene 6390); experiment: LTEA_HepaRG_SDHB: Life Technologies and Expression Analysis (LTEA) Assay for succinate dehydrogenase complex iron sulfur subunit B (SDHB) using HepaRG (AID 2283528); details: mRNA level, 48 h; actives raise or lower the signal
# Procedure, shortened: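 SDHB transcript level read by TaqMan qRT-PCR, housekeeping-normalised (ACTB, GAPDH, POLR2A), after 48 h chemical treatment of plated HepaRG cells; eight concentrations top 100 uM, half-log steps, 0.5% DMSO, duplicates; fitted both directions against DMSO.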
# [2] = read-out: Signal transducer and activator of transcription 3 (Homo sapiens) (UniProt P40763); experiment: LTEA_HepaRG_STAT3: Life Technologies and Expression Analysis (LTEA) Assay for Signal transducer and activator of transcription (STAT3) using HepaRG (AID 2283529); details: mRNA level, 48 h; actives raise or lower the signal
# Procedure, shortened: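 Differentiated HepaRG cells, serum-free induction medium, dosed 48 h in duplicate, 8 half-log concentrations from 100 uM in 0.5% DMSO. STAT3 mRNA by qRT-PCR, normalised to ACTB, GAPDH, POLR2A; bidirectional fit versus DMSO.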
# [3] = read-out: solute carrier (SLCO1B1), SLCO1B1 (gene 10599); experiment: LTEA_HepaRG_SLCO1B1: Life Technologies and Expression Analysis (LTEA) Assay for solute carrier (SLCO1B1) using HepaRG (AID 2283530); details: mRNA level, 48 h; actives raise or lower the signal
# Procedure, shortened: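 SLCO1B1 transcript levels were quantified by TaqMan qRT-PCR using three housekeeping genes for normalization. This followed 48 h chemical exposure (100 uM top, half-log, 8 points, 0.5% DMSO) of HepaRG liver cells, with gain or loss fitted relative to DMSO.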
# [4] = read-out: sulfotransferase 2A1 (SULT2A1), SULT2A1 (gene 6822); experiment: LTEA_HepaRG_SULT2A1: Life Technologies and Expression Analysis (LTEA) Assay for sulfotransferase 2A1 (SULT2A1) using HepaRG (AID 2283531); details: mRNA level, 48 h; actives raise or lower the signal
# Procedure, shortened: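 Expression change of SULT2A1, by qRT-PCR with three housekeeping-gene normalization, was scored bidirectionally versus DMSO. Cells: differentiated HepaRG, dosed in duplicate for 48 h across 8 points, highest 100 µM, half-log dilution, 0.5% DMSO.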
# [5] = read-out: Transforming Growth Factor (TGFA), TGFA (gene 7039); experiment: LTEA_HepaRG_TGFA: Life Technologies and Expression Analysis (LTEA) Assay for Transforming Growth Factor (TGFA) using HepaRG (AID 2283532); details: mRNA level, 48 h; actives raise or lower the signal
# Procedure, shortened: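 Differentiated HepaRG cells exposed 48 hours in serum-free induction medium, 0.5% DMSO vehicle, 8-point half-log series from 100 uM, in duplicate. TGFA mRNA by TaqMan qRT-PCR, normalised to ACTB, GAPDH, POLR2A; bidirectional fit versus DMSO.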
# TIMP1, TIMP1 (gene 7076) = experiment: LTEA_HepaRG_TIMP1: Life Technologies and Expression Analysis (LTEA) Assay for TIMP1 using HepaRG (AID 2283534); details: mRNA level, 48 h; actives raise or lower the signal
# Procedure, shortened: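 Bidirectional change in TIMP1 transcript versus 0.5% DMSO, measured by TaqMan qRT-PCR with three housekeeping genes for normalization. HepaRG human liver cells dosed 48 h in duplicate, top concentration 100 uM with half-log dilutions.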
# [6] = read-out: Tumor necrosis factor receptor 1 (TNFRSF1A), TNFRSF1A (gene 7132); experiment: LTEA_HepaRG_TNFRSF1A: Life Technologies and Expression Analysis (LTEA) Assay for Tumor necrosis factor receptor 1 (TNFRSF1A) using HepaRG (AID 2283535); details: mRNA level, 48 h; actives raise or lower the signal
# Procedure, shortened: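 mRNA measured by qRT-PCR (TaqMan, Fluidigm arrays) against ACTB/GAPDH/POLR2A housekeepers after 48 h chemical exposure of HepaRG cells. Top concentration 100 uM, half-log 8-point series, duplicates; vehicle 0.5% DMSO, both fit directions.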
# [7] = read-out: Thyroid Hormone Responsive (THRSP), THRSP (gene 7069); experiment: LTEA_HepaRG_THRSP: Life Technologies and Expression Analysis (LTEA) Assay for Thyroid Hormone Responsive (THRSP) using HepaRG (AID 2283536); details: mRNA level, 48 h; actives raise or lower the signal
# Procedure, shortened: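 Differentiated HepaRG cells treated 48 h in serum-free induction medium with 8 half-log concentrations up to 100 uM (0.5% DMSO), duplicates. THRSP mRNA by TaqMan qRT-PCR normalised to ACTB, GAPDH, POLR2A; bidirectional fit versus DMSO.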
# [8] = read-out: UDP glucuronosyltransferase (UGT1A1), UGT1A1 (gene 54658); experiment: LTEA_HepaRG_UGT1A1: Life Technologies and Expression Analysis (LTEA) Assay for UDP glucuronosyltransferase (UGT1A1) using HepaRG (AID 2283538); details: mRNA level, 48 h; actives raise or lower the signal
# Procedure, shortened: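 HepaRG cells, 0.5% DMSO vehicle, 48 h exposure in serum-free induction medium to 8-point half-log series topping at 100 uM, in duplicate. UGT1A1 mRNA by Fluidigm qRT-PCR, normalized to ACTB/GAPDH/POLR2A; bidirectional fit versus DMSO.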
# [9] = read-out: X-box binding protein 1 (XBP1), XBP1 (gene 7494); experiment: LTEA_HepaRG_XBP1: Life Technologies and Expression Analysis (LTEA) Assay for X-box binding protein 1 (XBP1) using HepaRG (AID 2283540); details: mRNA level, 48 h; actives raise or lower the signal
# Procedure, shortened: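 XBP1 transcript by qRT-PCR (housekeeping-normalized: ACTB, GAPDH, POLR2A) after 48 h chemical treatment of HepaRG cells, 8-point half-log series topping at 100 uM, vehicle 0.5% DMSO. Gain and loss of signal fitted relative to DMSO.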
# [10] = LTEA_HepaRG_LDH_cytotoxicity: Cytotoxicity Assessment in the Life Technologies and Expression Analysis (LTEA) Assay (AID 2283563; active = hit-call score of the fitted dose curve at least 0.9, where 1 is the maximum)
# Procedure, shortened: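 LDH release into culture medium read after 48 h chemical treatment of HepaRG cells. Duplicate wells, eight-point half-log series topping at 100 uM, 0.5% DMSO vehicle and baseline.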
# [11] = ATG_XTT_Cytotoxicity: Cytotoxicity Assessment in the Attagene TRANS-FACTORIAL HepG2 Assay (AID 2283584; active = hit-call score of the fitted dose curve at least 0.9, where 1 is the maximum)
# Procedure, shortened: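 Viability endpoint from XTT after 24 h chemical exposure of reporter-transfected human HepG2 liver cells; signal loss fitted relative to DMSO negative control.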
# [12] = TOX21_p53_BLA_p2_viability: Viability Assessment in the Tox21 HCT-116 p53 Agonism Beta-lactamase Assay, Phase 2 (AID 2283591; active = hit-call score of the fitted dose curve at least 0.9, where 1 is the maximum;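 note: compound exposure lasted 16 h at 37 °C; actives lower the ATP signal meaning cytotoxicity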)
# Procedure, shortened: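 HCT116 p53-bla cells, 4000/well, dosed after 5 h plating (217-fold dilution of DMSO stocks) and incubated 16 h at 37C. Viability taken as cellular ATP by CellTiter-Glo luminescence after 30 min RT; signal loss marks cytotoxicity.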
# [13] = target: Cellular tumor antigen p53 (Homo sapiens) (UniProt P04637); experiment: TOX21_p53_BLA_p2_ratio: Tox21 HCT-116 p53 Agonism Beta-lactamase Assay, Ratio, Phase 2 (AID 2283592; active = hit-call score of the fitted dose curve at least 0.9, where 1 is the maximum)
# Cellular tumor antigen p53 (Homo sapiens), sequence (P04637 whole entry, looked up): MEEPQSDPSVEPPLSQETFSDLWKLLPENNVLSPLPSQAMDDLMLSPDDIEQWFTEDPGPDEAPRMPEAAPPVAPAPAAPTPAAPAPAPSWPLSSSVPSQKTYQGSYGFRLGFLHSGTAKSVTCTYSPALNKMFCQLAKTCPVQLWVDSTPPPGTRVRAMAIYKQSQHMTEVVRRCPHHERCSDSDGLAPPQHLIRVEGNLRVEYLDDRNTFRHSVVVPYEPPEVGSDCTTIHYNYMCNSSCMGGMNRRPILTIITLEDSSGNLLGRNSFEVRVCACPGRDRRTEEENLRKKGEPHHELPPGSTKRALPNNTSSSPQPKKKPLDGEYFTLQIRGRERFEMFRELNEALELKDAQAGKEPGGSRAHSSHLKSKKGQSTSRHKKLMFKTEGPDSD
# Procedure, shortened: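 Gain-of-signal p53 agonism was scored from the beta-lactamase FRET ratio (460/530 nm, 405 nm excitation) in HCT116 cells treated 16 h at 37C, 5% CO2, with DMSO serving as negative control and baseline.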
# [14] = target: Cellular tumor antigen p53 (Homo sapiens) (UniProt P04637); experiment: TOX21_p53_BLA_p3_ratio: Tox21 HCT-116 p53 Agonism Beta-lactamase Assay, Ratio, Phase 3 (AID 2283596; active = hit-call score of the fitted dose curve at least 0.9, where 1 is the maximum)
# Procedure, shortened: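 HCT116 p53-bla cells (4000/well) given compound in DMSO (217-fold dilution) after 5 h, incubated 16 h at 37C. CCF4-AM substrate 2 h at room temperature; 460/530 nm emission ratio, gain fitted against DMSO.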
# [15] = TOX21_p53_BLA_p4_viability: Viability Assessment in the Tox21 HCT-116 p53 Agonism Beta-lactamase Assay, Phase 4 (AID 2283597; active = hit-call score of the fitted dose curve at least 0.9, where 1 is the maximum;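 note: hits lower the luminescence signal meaning cytotoxicity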)
# Procedure, shortened: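 Following a 16 h exposure at 37C, the treated HCT116 wells were first read for the FRET ratio. They were then lysed with CellTiter-Glo, and ATP luminescence was recorded after 30 min at room temperature.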
# [16] = read-out: Transforming Growth Factor (TGFB1), TGFB1 (gene 7040); experiment: LTEA_HepaRG_TGFB1: Life Technologies and Expression Analysis (LTEA) Assay for Transforming Growth Factor (TGFB1) Transporter using HepaRG (AID 2283533); details: mRNA level, 48 h; actives raise or lower the signal
# Procedure, shortened: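 TGFB1 transcript measured by qRT-PCR with normalisation to three housekeeping genes (ACTB, GAPDH, POLR2A); human HepaRG line treated in duplicate for 48 hr with an 8-point series topping at 100 uM, 0.5% DMSO vehicle, bidirectionally fitted.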
# [17] = read-out: Cellular tumor antigen p53 (Homo sapiens) (UniProt P04637); experiment: LTEA_HepaRG_TP53: Life Technologies and Expression Analysis (LTEA) Assay for Tumor Protein P53 (TP53) using HepaRG (AID 2283537); details: mRNA level, 48 h; actives raise or lower the signal
# Procedure, shortened: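 TP53 transcript measured by qRT-PCR, normalized to three housekeeping genes, after 48 h treatment of human HepaRG cultures with chemicals from 100 uM downward in half-log steps (0.5% DMSO vehicle, serum-free induction medium). Up- or down-regulation fitted against DMSO.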
# [18] = read-out: UDP glucuronosyltransferase (UGT1A6), UGT1A6 (gene 54578); experiment: LTEA_HepaRG_UGT1A6: Life Technologies and Expression Analysis (LTEA) Assay for UDP glucuronosyltransferase (UGT1A6) using HepaRG (AID 2283539); details: mRNA level, 48 h; actives raise or lower the signal
# Procedure, shortened: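 Expression was quantified by TaqMan qRT-PCR on Fluidigm arrays with ACTB/GAPDH/POLR2A normalization and bidirectional fitting against 0.5% DMSO. HepaRG cells (~100,000/well) were treated in duplicate for 48 h at eight half-log concentrations up to 100 uM in serum-free induction medium.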
# [19] = TOX21_p53_BLA_p3_viability: Viability Assessment in the Tox21 HCT-116 p53 Agonism Beta-lactamase Assay, Phase 3 (AID 2283593; active = hit-call score of the fitted dose curve at least 0.9, where 1 is the maximum;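 note: cells exposed to compound for 16 h before reading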)
# Procedure, shortened: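 HCT116 cells, 4000/well, dosed 5 h after plating by pin transfer (217-fold dilution from DMSO stock) and incubated 16 h at 37C, 5% CO2. Viability read as ATP luminescence with CellTiter-Glo after 30 min at room temperature.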
# Signal transducer and activator of transcription 3 (Homo sapiens), sequence (P40763 whole entry, looked up): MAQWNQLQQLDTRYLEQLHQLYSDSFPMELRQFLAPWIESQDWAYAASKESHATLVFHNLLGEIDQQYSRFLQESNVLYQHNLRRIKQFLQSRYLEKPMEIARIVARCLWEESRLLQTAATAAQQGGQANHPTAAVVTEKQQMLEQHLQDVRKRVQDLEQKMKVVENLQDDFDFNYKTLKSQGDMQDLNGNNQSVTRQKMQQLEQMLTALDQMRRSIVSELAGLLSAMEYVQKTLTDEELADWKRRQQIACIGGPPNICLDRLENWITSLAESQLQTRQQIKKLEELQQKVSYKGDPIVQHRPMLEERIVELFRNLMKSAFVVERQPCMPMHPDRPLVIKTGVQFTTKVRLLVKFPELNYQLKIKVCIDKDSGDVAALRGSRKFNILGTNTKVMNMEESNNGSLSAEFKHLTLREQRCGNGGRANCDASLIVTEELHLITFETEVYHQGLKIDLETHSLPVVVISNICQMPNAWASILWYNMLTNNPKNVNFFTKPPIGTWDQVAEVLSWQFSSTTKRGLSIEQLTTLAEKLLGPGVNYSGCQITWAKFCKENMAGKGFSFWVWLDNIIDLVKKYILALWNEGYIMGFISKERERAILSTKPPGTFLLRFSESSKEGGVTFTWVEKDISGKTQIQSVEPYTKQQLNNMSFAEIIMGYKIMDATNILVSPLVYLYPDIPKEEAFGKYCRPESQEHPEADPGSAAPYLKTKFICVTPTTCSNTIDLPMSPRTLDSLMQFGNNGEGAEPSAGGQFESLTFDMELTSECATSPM
structure (smiles),measurement,setting,value
CC1=C(/C=C/C(C)=C/C=C/C(C)=C/CO)C(C)(C)CCC1,outcome,[1],inactive
same,outcome,[2],inactive
same,outcome,[3],inactive
same,AC50,[4],52.2 µM (active)
same,outcome,[5],inactive
same,outcome,"TIMP1, TIMP1 (gene 7076)",inactive
same,outcome,[6],inactive
same,outcome,[7],inactive
same,AC50,[8],41.5 µM (active)
same,outcome,[9],inactive
same,outcome,[10],inactive
same,outcome,[11],inactive
same,outcome,[12],inactive
same,outcome,[13],inactive
same,outcome,[14],inactive
same,AC50,[15],78.5 µM (active)
CCCCCCCCCCCCCCCC,outcome,[1],inactive
same,outcome,[2],inactive
same,outcome,[3],inactive
same,outcome,[4],inactive
same,outcome,[5],inactive
same,outcome,[16],inactive
same,outcome,"TIMP1, TIMP1 (gene 7076)",inactive
same,outcome,[6],inactive
same,outcome,[7],inactive
same,outcome,[8],inactive
same,outcome,[9],inactive
same,outcome,[10],inactive
same,outcome,[12],inactive
same,outcome,[13],inactive
same,outcome,[14],inactive
NS(=O)(=O)c1cc2c(cc1Cl)NCNS2(=O)=O,outcome,[1],inactive
same,outcome,[2],inactive
same,outcome,[3],inactive
same,outcome,[5],inactive
same,outcome,[16],inactive
same,outcome,"TIMP1, TIMP1 (gene 7076)",inactive
same,outcome,[6],inactive
same,outcome,[7],inactive
same,outcome,[17],inactive
same,outcome,[8],inactive
same,outcome,[18],inactive
same,outcome,[9],inactive
same,outcome,[10],inactive
same,outcome,[12],inactive
same,outcome,[19],inactive
same,outcome,[14],inactive
same,outcome,[15],inactive
CCCCc1ccc2c(n1)[C@@H](c1ccc(OC)cc1C[C@H](C)C(=O)O)[C@H](C(=O)O)[C@H]2c1ccc2c(c1)OCO2,outcome,[1],inactive
same,outcome,[2],inactive
same,outcome,[3],inactive
same,outcome,[4],inactive
same,outcome,[5],inactive
same,outcome,[16],inactive
same,outcome,"TIMP1, TIMP1 (gene 7076)",inactive
same,outcome,[6],inactive
same,outcome,[7],inactive
same,outcome,[17],inactive
same,outcome,[8],inactive
same,outcome,[9],inactive
same,outcome,[10],inactive
same,outcome,[12],inactive
same,outcome,[13],inactive
same,outcome,[15],inactive
